Screening results from PubChem BioAssay.
Compounds with a hit are over-represented: about 2.9% of the library has one in this group of screens.
SNCA expr inh = Primary qHTS assay for inhibitors of alpha-synuclein gene (SNCA) expression; HEK-293 SNCA-luciferase knock-in, luminescence, 24 h; Potency, µM (series often up to 57.2 µM), for the others: at the top dose activity change, negative = inhibition, hits mostly inhibitors; actives 0.17% (n = 140,000); AID 1671194, 2021;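 also: potency is read from the fitted curve at half-maximal effect; plate controls were DMSO cells for no effect and cell-free wells for full effect; nearly all actives have a fitted effect of over 45% in size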
IP6K1 inhibitor = Primary qHTS assay for small molecule inhibitors of Inositol hexaphosphate kinase 1 (IP6K1); IP6K1 kinase, ADP-Glo luminescence, 2 h; active compounds read low; activity change, % (series mostly up to about 58 µM); actives 0.81% (n = 140,000); AID 1645851, 2021; in the data active = activity change below about -25%; also: % is scaled to controls: 0 for no effect and ±100 for the full control effect
Target sequence (Q92551 whole entry, looked up): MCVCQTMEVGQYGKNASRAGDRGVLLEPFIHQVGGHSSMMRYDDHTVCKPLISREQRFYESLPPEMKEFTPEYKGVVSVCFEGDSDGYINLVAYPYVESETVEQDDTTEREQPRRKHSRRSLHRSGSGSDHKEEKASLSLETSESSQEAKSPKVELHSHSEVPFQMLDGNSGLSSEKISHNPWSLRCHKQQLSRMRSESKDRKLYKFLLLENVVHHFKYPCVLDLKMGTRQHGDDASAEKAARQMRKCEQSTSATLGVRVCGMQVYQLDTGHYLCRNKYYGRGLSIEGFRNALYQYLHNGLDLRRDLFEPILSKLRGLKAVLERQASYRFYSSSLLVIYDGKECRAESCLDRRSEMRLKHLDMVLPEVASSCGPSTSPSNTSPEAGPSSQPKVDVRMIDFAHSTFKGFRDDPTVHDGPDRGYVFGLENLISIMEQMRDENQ
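ADP-Glo luminescence measures ADP made by human IP6K1 during a 2 h RT reaction with ATP/IP6 (mix at 1.3 mM/130 uM); top library doses 57.5 and 19.1 uM final.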
HEK293 viab = GF-AFC viability counterscreen for inhibitors of alpha-synuclein gene (SNCA) expression; HEK-293-SNCA-luc viability, GF-AFC fluorescence, 24 h; Potency, µM (titrated, usually from 57.1 µM), without a hit: at the top dose activity change, negative = cytotoxicity, most hits filed as cytotoxic; actives 0.12% (n = 150,000); AID 1671193, 2021;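 also: potency is read from the fitted curve at half-maximal effect; 0% = DMSO-treated cells and -100% = medium-only wells without cells; nearly all actives have a fitted effect of over 30% in size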
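Cytotoxicity counterscreen: after 24 h compound treatment of genome-edited SNCA-luciferase HEK-293 cells, live-cell protease substrate GF-AFC read by fluorescence after 30 min; activity scaled between DMSO (0%) and medium-only (-100%), curves Hill-fitted.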
KDM5B inhibitor = Primary screen for KDM5B Histone Demethylases FDH-coupled qHTS | KDM5B demethylase, FDH-coupled NADH fluorescence (FDH is formaldehyde dehydrogenase) | Potency, µM (highest dose often 57.7 µM), actives largely listed as inhibitors | Lysine-specific demethylase 5B (Homo sapiens), Q9UGL1 | actives 2.6% (n = 220,000); also: potency is read from the fitted curve at half-maximal effect; 0% is about no effect; nearly all actives have a fitted effect of over 70% in size
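Compound dilutions met 200 nM (final) KDM5BΔAP for 10 min at room temperature before substrate addition. The substrate mix held 12.5 µM H3K4me3 with cofactors 25 µM α-ketoglutarate and 50 µM Fe²⁺. NADH signal gain over 30 min defined activity.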
IP6K1 conf = Confirmatory qHTS assay for small molecule inhibitors of Inositol hexaphosphate kinase 1 (IP6K1). recombinant IP6K1 kinase, ADP-Glo luminescence, 2 h. actives 13% (n = 1,200). shares compounds with IP6K1 inhibitor. Potency, µM (doses to about 49 µM), for inactives: at the highest dose activity change, negative = inhibition, hits mostly inhibitors. AID 1645852, 2021; also: potency is read from the fitted curve at half-maximal effect; % is scaled to controls: 0 for no effect and ±100 for the full control effect; nearly all actives have a fitted effect of over 65% in size
Starred values were filed as active, the others as inactive; i = inactive; ? = inconclusive; . = not tested or not shown; [ ] = another dose, or the depositor's remark. Unless noted, calls follow the shape of the dose curve; as a rule, active = well fitted curve in the direction sought with a large enough effect; inconclusive = small, poorly fitted or top-dose-only effect, or another doubt; inactive = no such curve, though single readings can be large; an effect the other way counts as inactive or inconclusive.

SMILES	SNCA expr inh	IP6K1 inhibitor	HEK293 viab	KDM5B inhibitor	IP6K1 conf
O=C(c1ccc2c(c1)OCO2)N1CCC2(CC1)C(=O)Nc1ccccc12	-9.3%	-33.0*	-5.0%	i	?
CC(=O)c1cccc(NC(=O)Cn2ccn3nc(-c4ccc(F)cc4)c(CO)c3c2=O)c1	?	-29.6*	-28.2%	i	-12.6%
COCC1CCN(c2ccc(-c3nc(CCCc4ccccc4)no3)cn2)C1 (centres undefined)	92.4%	-32.6*	-4.5%	35.5µM*	-12.4%
O=C(c1ccc(Cl)nc1)N1CCCC(C(=O)N2CCCC(c3nc4ncccc4[nH]3)C2)C1 (centres undefined)	11.2%	14.6	-10.2%	.	.
COc1ccc(-c2nc(N3CCOCC3)cc3c2CN(Cc2ccccc2)C3=O)cc1	58.7%[87.6 µM]	12.5	3.0%[87.6 µM]	i	.
Cc1cccc(CNC(=O)c2cc3c(N4CCSCC4)nc(C)cn3n2)c1	-19.7%	5.7	0.4%	?	.
CCc1nc(C)sc1C(=O)N1CCCC(c2[nH]ncc2-c2ccccc2)C1 (centres undefined)	-8.7%	-29.8*	-15.1%	i	-19.4%
CC(NC(=O)Cc1c(F)cccc1Cl)C(=O)N1CCN(c2ccccn2)CC1 (centres undefined)	4.6%	-0.6	-12.6%	?	.
COc1cc(/C=C2\Oc3c(ccc(OS(C)(=O)=O)c3C)C2=O)cc(OC)c1OC	.	.	.	i	.
CCC(C)c1ccc(NC(=S)NNC(C)=O)cc1 (centres undefined)	.	.	.	i	.
Cc1ccc(CNC(=O)CCc2ncc(-c3c(F)cccc3F)o2)cc1F	.	.	.	i	.
COc1ccccc1NC(=O)c1c(NC(=O)c2ccccc2Cl)sc2c1CCC2	8.8%	-30.5*	11.4%	i	11.5%
O=C1N(Cc2ccc(F)cc2)C[C@H]2CN(Cc3ccccn3)CCN12	11.1%[87.6 µM]	-32.5*	0.8%[87.6 µM]	?	?
Cc1ccc(NC(=O)c2cc(=O)c3ccc(C)c(C)c3o2)cc1	.	.	.	i	.
O=C(Cn1cccc1-c1nc(-c2ccccc2)no1)N1CCc2ccccc21	-22.7%	-8.1	-26.2%	i	.
O=C1CC(c2ccccc2)Cc2[nH]c(=O)c(C(=O)Nc3cccc(F)c3)cc21 (centres undefined)	-23.5%	-93.5*	3.4%	?	-0.4%
CN(CCO)c1ccc(-c2nc(CCCc3ccccc3)no2)cn1	106.2%	-4.2	-5.7%	?	.
Cc1cc(C)c2oc(-c3cccc(NC(=O)c4cccs4)c3)nc2c1	.	.	.	i	.
COCc1cccc(-c2n[nH]c3c2CC(=O)N(CC2CC2)C3)c1	20.5%[87.6 µM]	2.1	-2.3%[87.6 µM]	i	.
Cc1c(NC(=O)c2sc3c([N+](=O)[O-])cccc3c2Cl)cccc1-c1nc2ccccc2o1	9.0%	-27.9*	11.7%	i	7.4%
COc1ccccc1Cn1c(C2CC(=O)N(c3ccccc3OC)C2)nc2ccccc21 (centres undefined)	12.8%	-43.1*	?	?	12.1%
Cc1ccc(C(=O)N2CCC(Cc3nc(C(C)C)no3)CC2)cc1C	?	-27.1*	-17.4%	i	-8.1%
Cc1c(C(=O)N(Cc2ccccc2F)C2CCS(=O)(=O)C2)oc2ccccc12 (centres undefined)	7.5%	-61.3*	-22.2%	i	-21.0%
N#Cc1ccc2ncnc(NCCc3ccccc3)c2c1	.	-45.0*	-4.3%	.	10.3µM*
O=C(c1cccc(Cl)c1)N(Cc1cccc(F)c1)C1CCS(=O)(=O)C1 (centres undefined)	7.3%	-36.6*	2.8%	i	-13.8%
SMILES	SNCA expr inh	IP6K1 inhibitor	HEK293 viab	KDM5B inhibitor	IP6K1 conf
O=C1c2cnc(-c3cccc(CO)c3)nc2OCCN1c1ccccc1	7.94µM*	-40.3*	-16.0%[87.6 µM]	i	?
CN(C)c1ccc(CN2CCn3c(nn(-c4cccc(Cl)c4)c3=O)C2)cc1	40.2%	2.8	-2.4%	?	.
Cc1cc(C)cc(Nc2ncnc3c2nc2n3CCCC2)c1	51.5%	-31.7*	1.3%	?	-19.3%
O=C(CC[C@H]1NC(=O)c2ccccc2NC1=O)Nc1ncc[nH]1	-2.3%	2.8	1.7%	i	.
Cc1coc2c1c(C)cc1oc(=O)c(CC(=O)NCCc3ccc(Cl)cc3)c(C)c12	-4.8%	-6.8	0.9%	i	.
COc1ccc(-c2nc3cc(C)ccn3c2NC(=O)c2ccc(F)cc2)cc1	24.0%	-31.5*	?	?	?
COc1ccc2[nH]c3c(c2c1)CCNC31CCN(C(=O)COc2ccc(F)cc2)CC1	5.9%	11.2	-8.5%[12.5 µM]	?	.
CSc1ccc(CCNC(=O)C(CCS(C)(=O)=O)N2Cc3ccccc3C2=O)cc1 (centres undefined)	.	.	.	i	.
COc1cccc(-c2nc3cc(SC)ccc3cc2CN(C)Cc2ccno2)c1	8.3%	-32.7*	-3.5%	28.2µM*	-11.2%
C/C=C/C=C/C=C/C(=O)O[C@@H]1[C@@H](OC)C2=C(C(=O)N(C(C)C(=O)O)C2)[C@@]2(C)CCCC(C)(C)[C@H]12 (some centres undefined)	.	10.9	-24.3%[23.9 µM]	.	-5.6%[18.9 µM]
CCCCCCCCCCCCS(=O)(=O)CC(Cl)CO (centres undefined)	.	.	.	i	.
CCOC(=O)c1cnc2ccc(-c3cncc(NS(=O)(=O)c4ccccc4)c3)cn12	.	-10.3	-7.4%	.	?
O=C(NCc1ccc(C(=O)N2CCCC2)cc1)C1CCCCC1	.	.	.	i	.
NC[C@H]1CCC[C@@H](CNC(=O)[C@@H](Cc2c[nH]c3ccccc23)NC(=O)N2CCC3(C=Cc4ccccc43)CC2)C1	.	-13.5	-6.0%	.	.
O=C(NCc1nnc2cc(-c3nc(C4CC4)no3)ccn12)c1ccccc1	-24.1%	12.0	5.9%	i	.
Cc1ccc2c(c1)cc1c(=O)n(CC(=O)N3CCCCC3)nc(C)n12	-1.6%	-27.1*	-7.8%	?	-18.8%
O=C(C1CCN(S(=O)(=O)c2cccc(C(F)(F)F)c2)CC1)N1CCC(c2ccccc2)CC1	-24.4%	11.3	-20.3%	.	.
Cc1c(C(=O)Nc2cccc(C(F)(F)F)c2)sc2nc[nH]c(=O)c12	53.0%	-32.4*	-11.7%	?	?
CC(C)CNC(=O)COC(=O)c1nn(Cc2ccccc2)c(=O)c2ccccc12	.	.	.	i	.
O=C(c1ccc(=O)[nH]n1)N1CCCC(c2ccn[nH]2)C1 (centres undefined)	-19.2%	-11.0	8.7%	i	.
CCOc1ccc(CN2CCN(Cc3ccc4c(c3)c3ccccc3n4CC)CC2)cc1	-1.9%	-32.5*	-3.6%	?	6.6%
CCN1C(C(=O)c2ccccc2)=C(OC(=O)COc2ccccc2)c2ccccc2S1(=O)=O	?	-29.2*	?	?	?
CCc1cnc2c(c1SCCC(C)C)c(=O)n(C)c(=O)n2C	0.2%	-28.2*	5.2%	i	-17.5%
CC(=O)Oc1c(-c2ccc(NC(=O)C(C)C)cc2)c(-c2ccc(F)cc2)nn1-c1ccc(F)cc1	0.7%	2.1	6.4%	?	.
CCc1nc2nc(C)cc(Nc3cccc(C)c3C)n2n1	19.9%	-32.7*	-4.8%	i	?
